From PubChem BioAssay
Pin1 inhibitor: blocks the human prolyl isomerase Pin1; AID 504891; Q13526; 390,000 tested, 0.009% active; Potency, µM (top dose mostly 115 µM), without a hit: at the highest dose activity, negative = inhibition, most hits filed as inhibitors; Pin1 FP peptide displacement, HiFluor488, 10 min; active = well fitted inhibition curve with a large enough effect in the polarisation, with a control signal flat, not every such curve was filed as active; inconclusive = small, poorly fitted or top-dose-only effect, or effect the other way, or a change in a side signal; inactive = no such curve, though single readings can be large or run the other way; the % refers to the polarisation; note: % is set by controls: 0 for no effect and ±100 for the full control effect
TDP1 block: blocks human tyrosyl-DNA phosphodiesterase 1. Q9NUW8. Potency, µM (doses to about 130 µM), for the others: at the highest dose activity change, negative = inhibition, most hits filed as inhibitors. AID 485290. 350,000 tested, 0.28% active. recombinant TDP1, AlphaScreen DNA substrate cleavage; note: % is set by controls: 0 for no effect and ±100 for the full control effect; nearly all actives have a fitted effect of over 40% in size
Target sequence (Q9NUW8 whole entry, looked up): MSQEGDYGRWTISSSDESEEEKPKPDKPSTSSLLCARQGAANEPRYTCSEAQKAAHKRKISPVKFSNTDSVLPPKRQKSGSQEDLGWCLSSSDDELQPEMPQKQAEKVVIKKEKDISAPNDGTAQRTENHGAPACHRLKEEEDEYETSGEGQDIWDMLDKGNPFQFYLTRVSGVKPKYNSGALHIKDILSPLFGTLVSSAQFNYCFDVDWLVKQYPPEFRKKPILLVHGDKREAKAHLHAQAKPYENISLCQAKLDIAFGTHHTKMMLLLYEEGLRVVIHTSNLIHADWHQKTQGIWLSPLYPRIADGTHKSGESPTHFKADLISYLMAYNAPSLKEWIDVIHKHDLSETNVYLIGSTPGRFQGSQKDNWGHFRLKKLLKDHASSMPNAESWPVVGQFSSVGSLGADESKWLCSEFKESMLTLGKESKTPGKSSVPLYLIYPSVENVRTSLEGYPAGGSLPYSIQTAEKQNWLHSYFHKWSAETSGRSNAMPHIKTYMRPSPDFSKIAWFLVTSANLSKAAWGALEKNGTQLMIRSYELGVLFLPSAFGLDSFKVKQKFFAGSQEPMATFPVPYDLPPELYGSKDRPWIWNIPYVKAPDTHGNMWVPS
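Signal: AlphaScreen proximity between streptavidin donor and anti-FITC acceptor beads on intact substrate. Reaction: Tdp1 1 nM, substrate 15 nM final, 5 min RT after 15 min compound preincubation.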
S-ASM inh: blocks human secretory acid sphingomyelinase; placental ASM, HMU-PC fluorogenic substrate, 60 min; Potency, µM (top dose mostly 57.5 µM), inactives show top-dose activity change, negative = inhibition, hits mostly inhibitors; 340,000 tested, 0.006% active
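HMU-PC0 cleavage (9 uM final) by human placental ASM, 60 min at 37 °C following 10 min compound exposure at RT; stopped at pH 10, fluorescence Ex 386/Em 447 nm.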
PLK1 PBD block: blocks phosphopeptide binding to human PLK1 polo-box domain | Plk1 PBD binding of FITC phosphopeptide, fluorescence polarization | Potency, µM, without a hit: max response, negative = inhibition, most hits filed as inhibitors | P53350 | 360,000 tested, 2.8% active; note: series mostly up to about 57 µM; % is set by controls: 0 for no effect and ±100 for the full control effect; nearly all actives have a fitted effect of over 65% in size
Tb PFK block: T. brucei PFK enzyme inhibition; O15648; T. brucei PFK, ADP-Glo luminescence; 330,000 tested, 0.17% active; Potency, µM (titrated, usually from 57.5 µM), for the others: at the top dose activity, negative = inhibition, hits mostly inhibitors;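 note: 0% = uninhibited 1x PFK enzyme wells and -100% = no-enzyme wells; nearly all actives have a fitted effect of over 60% in size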
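Compounds were pin-transferred as a titration series up to 57 uM into substrate buffer (0.5 mM F6P, 0.1 mM ATP, pH 8.0), then 1.25 nM PFK was added and reactions ran 45 min before ADP-Glo detection.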
VDR inhibitor: vitamin D3 receptor (human) inhibition; VDR-SRC2-3 peptide fluorescence polarization, 2 h; Potency, µM, for inactives: max response, negative = inhibition, usual class: inhibitors; 400,000 tested, 0.93% active; note: % is set by controls: 0 for no effect and ±100 for the full control effect
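Measured by FP: displacement of SRC2-3 coactivator peptide from VDR by library compounds, following a two-hour ambient incubation.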
The depositor's hits bear a star; i = inactive; ? = inconclusive; . = not tested or not shown; ! = not active in a repeat; [ ] = remark or other dose. An excerpt weighted towards active compounds, which were near 3.1% of everything screened. Unless noted, calls come from the whole dose curve; as a rule, active = well fitted curve in the direction sought with a large enough effect; inconclusive = small, poorly fitted or top-dose-only effect, or another doubt; inactive = no such curve, though single readings can be large; an effect the other way counts as inactive or inconclusive. Potency is the fitted concentration of half-maximal effect.

SMILES	Pin1 inhibitor	TDP1 block	S-ASM inh	PLK1 PBD block	Tb PFK block	VDR inhibitor
O=C(NNS(=O)(=O)c1ccccc1[N+](=O)[O-])c1ccc(O)cc1	-8.2%	-3.9%	-0.8%	23.8µM*	5.5%	-3.6%
O=C(O)CSc1nc2ccccc2[nH]1	-18.6%	5.3%	0.9%	26.7µM*	-1.4%	?
CC(=O)NC(=S)Nc1sc2c(c1C#N)CCCCC2	?	2.7%	-15.0%	10.6µM*	3.2%	-12.3%
COc1cccc(OC)c1NC(=O)c1nc2c(nnn2Cc2ccccc2Cl)c(=O)[nH]1	-2.4%	-4.7%	-2.7%	-0.5%	7.3%	-28.4%
O=C(CBr)c1ccc([N+](=O)[O-])c(CS(=O)(=O)c2ccc(Cl)cc2)c1	1.3%	.	-1.9%	-23.0%	-0.5%	35.5µM*
Cc1ccc([C@H]2C(C(=O)O)=CC[C@@H](c3ccc(Cl)c(Cl)c3)N2S(=O)(=O)c2ccc(C)cc2)cc1	.	-7.6%	1.5%	29.9µM*	6.3%	-26.2%
CSC1=NCCN1C(=O)c1ccc(C)cc1	-6.2%	8.2%	-1.5%	1.8%	4.2%	-8.7%
CC1=C(C#N)C(=O)NC(=O)/C1=C\c1ccc(-c2ccc(C)cc2[N+](=O)[O-])o1	?	1.6%	1.9%	8.44µM*	19.4%	?
Cc1[nH]c(-c2ccccn2)nc(=S)c1Cl	-2.2%	.	-4.3%	29.9µM*	-9.5%	-3.1%
Cn1cncc1C#Cc1ccc2cc(C3(O)CCCCC3)oc(=O)c2c1	?	56.2µM*	59.7%	-10.9%	-0.6%	-12.6%
Cc1cccc2c1-c1sc(C(=O)N3CCN(c4ccccc4)CC3)cc1CO2	16.7%	3.9%	.	.	.	-4.5%
Cn1cc(-c2cc3n(n2)CCC(=O)N3CC(=O)NCc2ccc(Cl)cc2)c2ccccc21	-6.0%	6.5%	.	.	.	8.9%
Fc1ccc(OCCOCCN2CCCC2)cc1	-8.1%	.	1.9%	-11.0%	.	14.8%
COc1ccc(N2CCN(C(c3ccc(C)cc3)c3nnnn3C(C)(C)C)CC2)cc1 (stereo unspecified)	0.4%	.	.	.	.	-11.0%
CC(=O)N1CCc2c(sc(NC(=O)C3COc4ccccc4O3)c2C(N)=O)C1 (stereo unspecified)	-1.0%	4.0%	18.5%	18.9µM*	-5.4%	?
Nc1ccc2nn(-c3ccccc3)nc2c1	-9.1%	2.4%	i	21.2µM*	-6.9%	-8.1%
COc1ccccc1CNC(=O)CCc1c(C)c2cc3c(C)coc3cc2oc1=O	1.6%	7.4%	.	.	.	4.5%
O=C(COc1ccc(Cl)cc1)NNC(=O)c1ccncc1	-2.5%	0.7%[56.1 µM]	-1.5%	-10.0%	-6.9%	20.7%
CC(=O)c1ccccc1NC(=O)COC(=O)CCC1CCCC1	?	79.4µM*	-5.4%	6.4%	8.6%	-5.3%
CCNC(=O)C1CC(=O)N(c2ccc(Br)cc2)C1 (stereo unspecified)	-4.7%	-2.9%	3.8%	23.8µM*	0.9%	-17.8%
O=C(CSc1ncnc2scc(-c3ccccc3)c12)Nc1ccc(C(=O)O)cc1	-0.4%	5.7%	3.2%	-3.5%	-4.5%	-10.2%
COC(=O)c1ccc2nc(C3CCCCC3)c(Cc3ccccc3C(F)(F)F)n2c1	.	.	.	3.4%	.	.
Cc1ccc(NS(=O)(=O)c2cc3c(cc2C)OCC(=O)N3)cc1C	-0.3%	1.0%	.	.	.	.
CCCCCCCCCCCCCCCCn1cc[n+](Cc2ccccc2)c1C	.	2.3%	.	.	.	85.0%
CN(Cc1ccccc1)C(=O)C1CCN(S(=O)(=O)c2cccc3nsnc23)CC1	3.4%	4.9%	0.9%	3.36µM*	0.2%	?
SMILES	Pin1 inhibitor	TDP1 block	S-ASM inh	PLK1 PBD block	Tb PFK block	VDR inhibitor
COCC(=O)Nc1sc2c(c1C(=O)OC)CCC(C)C2 (stereo unspecified)	?	6.8%	-2.0%	-4.7%	-0.2%	4.3%
NS(=O)(=O)c1cccc(C(=O)NC2CCSc3ccccc32)c1 (stereo unspecified)	0.1%	.	-0.8%[11.5 µM]	-0.7%	2.5%	2.9%
COc1cccc([C@@H]2Oc3ccc(Br)cc3C[C@H]2OC(=O)NS(=O)(=O)c2ccc(C)cc2)c1	.	6.2%	.	.	.	-12.5%
CSc1ccccc1C(=O)Nc1ccccc1C(=O)NC(C)C	-2.0%	2.7%	-2.8%	29.9µM*	-0.3%	79.4µM*
Cc1ccc(-c2cc(C(=O)N3CCN(c4ncccn4)CC3)c3cc(Br)ccc3n2)o1	36.4%	0.0%	401.3%	6.7µM*	-22.4%	16.3%
CC(=O)c1cc(NC(=O)c2ccccc2)c(=O)oc1C	1.4%	-1.2%	-1.0%	?	-2.4%	-4.5%
CCN1CCN(c2cc(C)c3cc(NC(=O)/C=C/c4ccc(OCCC(C)C)cc4)ccc3n2)CC1	2.5%	5.9%	.	.	.	4.7%
Brc1ccc(C2=CC(c3ccco3)n3nnnc3N2)cc1 (stereo unspecified)	2.9%	2.6%	2.9%	2.3%	0.6%	-6.3%
CC(C)NC(=O)c1ccccc1NC(=O)C1COc2ccccc2O1 (stereo unspecified)	1.7%	1.9%[56.1 µM]	0.1%	26.7µM*	0.3%	?
COc1ccc(C(C(=O)Nc2ccc(C(C)C)cc2)N(C)C(=O)Cc2cccs2)cc1 (stereo unspecified)	1.2%	5.9%	.	.	.	-13.5%
CN(Cc1ccco1)c1ncnc2ccc(-c3ccoc3)cc12	20.8%	0.8%	7.9%	.	?	50.1µM*!
CCCc1c2c(cc3c(=O)cc(C(=O)OCC)oc13)CCCC2	-1.5%	.	-11.8%	21.2µM*	0.5%	?
O=c1[nH]c(=O)c2nc(-c3ccc(Cl)cc3)cnc2[nH]1	4.7%	3.7%	i	-11.6%	6.2%	-8.0%
CCOC(=O)c1cc(-c2ccccc2)sc1NC(=O)c1ccc(OC)c(OC)c1	-3.7%	.	51.7%	4.74µM*	-16.8%	79.4µM*
COc1cc(OC)cc(C(=O)Nc2ccc(S(=O)(=O)N3CCCCC3c3cccnc3)cc2)c1 (stereo unspecified)	?	12.1%	.	.	.	7.0%
CCCN1CNc2c(c(=O)[nH]c(=S)n2CCc2ccc(Cl)cc2)C1	-6.8%	-0.4%	.	.	.	-0.6%
CCC(=O)c1ccc(CCCCCC(=O)O)s1	-5.9%	17.8µM*	6.0%	-19.1%	-4.7%	5.0%
CCOC(=O)c1cc(-c2ccccc2)sc1NC(=O)C(C)C	-2.3%	-0.6%	-1.3%	29.9µM*	-13.0%	?
